Assay [1] is described as follows: qHTS Assay for Lipid Storage Modulators (AID 1519; calls by dose curve; as to activity change, negative = inhibition: % is scaled to controls: 0 for no effect and ±100 for the full control effect). The note with it: Drosophila S3 cells, BODIPY lipid droplet/cell ratio, laser cytometry, cells loaded with oleic acid. Put shortly: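 Cells seeded at 5,000 per well were treated with compounds over a concentration series and loaded with oleic acid (400 uM, as added). Lipid droplet fluorescence (488 nm excitation, 500-530 nm channel) was read by laser-scanning cytometry and normalized to 20 uM Triacsin C.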
A general note: qHTS replaces the single test concentration by a dilution series.

The nature of assay [2]: Cell Viability - LYMP2-025 (AID 976).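 Also: plate controls were DMSO only for no effect and tetraoctylammonium bromide control for full effect.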 In outline:
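Human lymphoblastoid LYMP2-025 cells (2500/well) were pre-incubated 5 hr at 37 C, then treated with compounds for 24 hr at 37 C in complete medium. Viability was read as intracellular ATP by CellTiter-Glo luminescence; AC50 from Hill fits.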

Assay [3] in a line: Cell Viability - LYMP2-012 (AID 982).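 Also: cellular ATP by luciferase luminescence where a drop means cytotoxicity; cells exposed to compound for one day before reading; 0% = DMSO only and full loss = 92 µM tetraoctylammonium bromide; nearly all actives have a fitted effect of over 55% in size.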
Assay [4] in a line: Cell Viability - LYMP2-020 (AID 986).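 Also: plate controls were DMSO only for no effect and tetraoctylammonium bromide at 92 µM for full effect; nearly all actives have a fitted effect of over 55% in size.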 Put shortly:
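Human lymphoblastoid cells, 2500/well, were pre-incubated 5 hr at 37 C, then exposed to compounds for 24 hr at 37 C in complete medium. Intracellular ATP was read by CellTiter-Glo luminescence, and AC50 was derived by Hill fitting of concentration-response data.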

Assay [5] in a line: Cell Viability - LYMP2-024 (AID 988).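 Also: plate controls were DMSO only for no effect and 92 µM tetraoctylammonium bromide for full effect; nearly all actives have a fitted effect of over 60% in size.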 Put shortly:
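Human lymphoblastoid cells (2500/well) in complete medium were preincubated 5 hr at 37 C, then exposed to compounds for 24 hr at 37 C. Intracellular ATP was read by CellTiter-Glo luminescence; AC50 from Hill-equation fits of concentration-response data.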

The nature of assay [6]: Cell Viability - LYMP1-002 - Assay at 24 hr (AID 993). Also: % is scaled to controls: 0 for no effect and ±100 for the full control effect. In outline:
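Human lymphoblastoid LYMP1-002 cells, 2500/well in complete medium, were treated with compounds for 24 h at 37 C; intracellular ATP was read by CellTiter-Glo luminescence. AC50 values came from Hill-equation fits of qHTS concentration-response data.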

The nature of assay [7]: Cell Viability - LYMP2-002 (AID 977).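 Also: compound exposure lasted 24 h at 37 °C; plate controls were DMSO only for no effect and 92 µM tetraoctylammonium bromide for full effect.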 Put shortly: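 Human lymphoblastoid LYMP2-002 cells, 2500 per well, exposed to compounds for 24 h at 37 C in complete medium; viability read as intracellular ATP by CellTiter-Glo luminescence, AC50 from Hill fits.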
Assay [8] in a line: Cell Viability - LYMP2-006 (AID 978). Also: % is scaled to controls: 0 for no effect and ±100 for the full control effect; nearly all actives have a fitted effect of over 60% in size. In outline: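 Cells are seeded at 2500 per well and rested 5 hr at 37 C. Compounds are added across a concentration series for 24 hr at 37 C, after which ATP is quantified by luciferase luminescence.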
Assay [9] can be described thus: Cell Viability - LYMP2-007 (AID 979).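 Also: cells exposed to compound for 24 h before reading; 0% = DMSO only and the negative end = 92 µM tetraoctylammonium bromide; nearly all actives have a fitted effect of over 60% in size.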 In outline:
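Human lymphoblastoid cells (2500/well) were plated in complete medium, incubated 5 hr at 37 C, then exposed to compounds for 24 hr at 37 C. Intracellular ATP was read by CellTiter-Glo luminescence after 30 min at room temperature; AC50 from Hill fits.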

Assay [10] is described as follows: Cell Viability - LYMP2-008 (AID 980). Also: % is scaled to controls: 0 for no effect and ±100 for the full control effect; nearly all actives have a fitted effect of over 60% in size. Put shortly: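 Human lymphoblastoid cells (2500/well) were plated, held 5 hr at 37 C, then exposed to compounds for 24 hr at 37 C in complete medium. Intracellular ATP was read by CellTiter-Glo luminescence; AC50 from Hill-fitted concentration-response.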
Assay [11] is described as follows: Cell Viability - LYMP2-010 (AID 981). Also: % is scaled to controls: 0 for no effect and ±100 for the full control effect; nearly all actives have a fitted effect of over 55% in size. Put shortly:
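Human lymphoblastoid LYMP2-010 cells (2500/well) were preincubated 5 hr at 37 C, then exposed to compounds for 24 hr at 37 C in complete medium. Intracellular ATP was measured by CellTiter-Glo luminescence after 30 min at room temperature; AC50 from Hill-fitted concentration-response.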

A short description of assay [12]: Cell Viability - LYMP2-014 (AID 983).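 Also: plate controls were DMSO only for no effect and 92 µM tetraoctylammonium bromide for full effect; nearly all actives have a fitted effect of over 50% in size.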 In outline: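 Human lymphoblastoid cells (2500/well) were pre-incubated 5 hr at 37 C, then exposed to compounds in complete medium for 24 hr at 37 C. Intracellular ATP was read by CellTiter-Glo luminescence after 30 min at room temperature; AC50 from Hill fits.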
Assay [13] in a line: Cell Viability - LYMP2-016 (AID 984). Also: % is scaled to controls: 0 for no effect and ±100 for the full control effect; nearly all actives have a fitted effect of over 55% in size. Put shortly:
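Cells were seeded at 2500 per well and rested 5 hr before a 24 hr compound exposure at 37 C. Viability was then gauged as cellular ATP by luciferase luminescence, with AC50 values fitted to the Hill equation.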

A short description of assay [14]: Cell Viability - LYMP2-018 (AID 985).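 Also: plate controls were DMSO only for no effect and tetraoctylammonium bromide at 92 µM for full effect; nearly all actives have a fitted effect of over 50% in size.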 Put shortly: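 Human lymphoblastoid cells (2500/well) were pre-incubated 5 hr at 37 C, then exposed to compounds for 24 hr at 37 C in complete medium. Viability was read as intracellular ATP by CellTiter-Glo luminescence; AC50 values came from Hill-equation fits.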
Assay [15] is described as follows: Cell Viability - LYMP2-022 (AID 987). In outline: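 Human lymphoblastoid cells, 2500/well, preincubated 5 hr at 37 C, then exposed to compounds over a concentration range for 24 hr at 37 C in complete medium. Viability read as intracellular ATP by CellTiter-Glo luminescence after 30 min at room temperature; AC50 from Hill fits.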
Assay [16] in a line: Cell Viability - LYMP2-026 (AID 989). Also: % is scaled to controls: 0 for no effect and ±100 for the full control effect; nearly all actives have a fitted effect of over 50% in size. In outline:
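Human lymphoblastoid cells (2500/well) in complete medium were preincubated 5 hr at 37 C, then exposed to compounds for 24 hr at 37 C. Cellular ATP was read by CellTiter-Glo luminescence; AC50 from Hill-equation fits of concentration-response data.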

A short description of assay [17]: Cell Viability - LYMP1-002 - Assay at 40 hr (AID 994). Put shortly: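 Human lymphoblastoid cells, 2500/well in complete medium, were preincubated 5 hr at 37 C, then exposed to compounds for 40 hr at 37 C. Intracellular ATP was read by CellTiter-Glo luminescence after 30 min at room temperature; AC50 from Hill-equation fits.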
In assay [18] the target is Alpha-galactosidase A (Homo sapiens) (UniProt P06280). In words: Counterscreen for Glucocerebrosidase Inhibitors: qHTS Assay for Human alpha-Galactosidase at pH 4.5 (AID 992). Also: 0% is about no effect. Put shortly:
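Concentration-response curves (0.7 nM to 77 uM final) were modeled with the Hill equation to give AC50. Reactions: 2 nM enzyme, 80 uM fluorogenic alpha-galactoside, pH 4.5 citric acid buffer, 20 min, room temperature.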
For orientation: Counterscreens check selectivity or assay interference.

Assay [19] has as its target alpha-glucosidase (Oryza sativa, rice) (UniProt Q653V4). In words: Counterscreen for Glucocerebrosidase Inhibitors: qHTS Assay for Rice alpha-Glucosidase at pH 5.0 (AID 997).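 Also: 0% = full activity with enzyme and -100% = basal without enzyme.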 Put shortly:
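Rice alpha-glucosidase (4 nM final) with 400 uM 4-methylumbelliferyl-alpha-D-glucopyranoside in citrate buffer pH 5.0, 20 min at room temperature, stopped at pH 10; fluorescence 365/440 nm, compounds 0.7 nM–77 uM, AC50 from Hill fits.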

Setting [20] is: measured here: cell count channel max response.
[21] abbreviates: measured here: lipid channel max response.

Several values for one entry are separate records, joined by “and”; a condition that tells them apart may be missing. Equal entries are not always repeated. Results filed as inconclusive are left out. Activity calls are given as the source filed them. Unless noted, calls follow the shape of the dose curve; as a rule, active = well fitted curve in the direction sought with a large enough effect; inconclusive = small, poorly fitted or top-dose-only effect, or another doubt; inactive = no such curve, though single readings can be large; an effect the other way counts as inactive or inconclusive.

Chain of Alpha-galactosidase A (Homo sapiens) (P06280 whole entry, looked up): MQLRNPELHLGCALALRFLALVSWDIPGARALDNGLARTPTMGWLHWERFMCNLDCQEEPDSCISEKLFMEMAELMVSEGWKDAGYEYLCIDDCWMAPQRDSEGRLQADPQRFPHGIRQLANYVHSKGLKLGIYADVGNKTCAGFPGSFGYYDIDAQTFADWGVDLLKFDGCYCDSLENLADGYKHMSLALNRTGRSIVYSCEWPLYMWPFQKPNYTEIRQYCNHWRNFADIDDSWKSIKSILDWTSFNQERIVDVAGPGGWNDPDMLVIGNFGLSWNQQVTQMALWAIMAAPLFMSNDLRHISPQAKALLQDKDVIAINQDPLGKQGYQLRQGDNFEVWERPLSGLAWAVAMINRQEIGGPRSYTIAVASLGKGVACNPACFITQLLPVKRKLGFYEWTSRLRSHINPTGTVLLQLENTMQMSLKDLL

Consider `Cc1c(N)c(=O)n(-c2ccccc2)n1C`, for which the activity change, negative = inhibition in [1] (at 25.7 µM (top of the series)) is -0.255% (inactive); in assay [1] (at 57.5 µM (top of the series)) it was 3.79% (inactive). For the same compound, the max response in assay [1] (setting [20]) was 3.27% and 4.31%; in assay [1] (setting [21]), 6.06% and 9.92%.
As to `S=C(S)OC1CC2CC1C1CCCC21` (stereo not given), the activity change, negative = inhibition in assay [1] (at 57.5 µM (top of the series)) is -2.21% (inactive). Moreover, the max response is -18.8% in assay [1] (setting [20]) and -14.9% in [1] (setting [21]).
Take `CCCCCCCCCCCCCCCC(=O)OC(CC(=O)O)C[N+](C)(C)C` (stereo not given): the activity change, negative = inhibition in [1] (at 57.5 µM (top of the series)) is -1.01% (inactive). Besides, the results for the max response in assay [1] (setting [20]) and in assay [1] (setting [21]) were 29% and 25.7%, respectively.
On to `CN1C2CCC1CC(OC(=O)C(O)c1ccccc1)C2` (stereo not given), for which, in assay [1] (at 57.5 µM (top of the series)), the activity change, negative = inhibition was 9.19% (inactive). For the same compound, the max response in [1] (setting [20]) came to 16.5%; in assay [1] (setting [21]), 28.9%.
As for `O=C(O)Cc1ccc(-c2ccccc2)cc1`, the activity change, negative = inhibition in assay [1] (at 25.7 µM (top of the series)) is 1.48% (inactive). Further, the max response in [1] (setting [20]) is -7.71%; in [1] (setting [21]) it was -5.4%.
On to `Nc1nc(Cl)nc2c1ncn2[C@@H]1O[C@H](CO)[C@@H](O)[C@H]1O`, for which, in [1] (at 57.5 µM (top of the series)), the activity change, negative = inhibition is 5.13% (inactive). The results for the max response in [1] (setting [20]) and in assay [1] (setting [21]) were 7.07% and 14%, respectively.
The like results for `O=c1cc(-c2ccccc2)oc2c(O)c(O)ccc12` were, in that order, -5.17% (inactive), -10.5% and -5.87%.
In the case of `O=C1CN(/N=C/c2ccc([N+](=O)[O-])o2)C(=O)N1`, the Potency result in assay [2], in assay [3], in assay [4], in assay [5] and in [6] was “inactive” in each case. Also, the activity change, negative = inhibition in assay [1] (at 57.5 µM (top of the series)) was 8.89% (inactive). Further, the values for the max response in assay [1] (setting [20]) and in assay [1] (setting [21]) were 3.43% and 14.3%, respectively.
For `CN(C)c1ccc(/C=C2\C(=O)Nc3ccccc32)cc1`, in [1] (at 57.5 µM (top of the series)), the activity change, negative = inhibition was 0.655% (inactive). Moreover, the max response in [1] (setting [20]) was -28.2%; in assay [1] (setting [21]), -23.7%.
With `C#C[C@]1(O)CC[C@H]2[C@@H]3CCc4cc(O)ccc4[C@H]3CC[C@@]21C`, the Potency result in assay [2], in assay [7], in assay [8], in assay [9], in [10] and in [11] was “inactive” each time. For the same compound, the Potency result in assay [3], in assay [12], in [13], in [14], in [4] and in assay [15] was “inactive” in each case. Also, the Potency result in assay [5], in assay [16] and in assay [6] was “inactive” each time.
For `Nc1ccc([N+](=O)[O-])cc1O`, the Potency result in [2], in assay [7], in [8], in assay [9], in assay [10] and in assay [11] was “inactive” in each case. The Potency result in assay [3], in assay [12], in [13], in assay [14], in [4] and in [15] was “inactive” each time. In addition, the Potency entry in assay [5], in assay [16], in assay [6] and in [17] was “inactive” in each case.
As for `NCCCS(=O)(=O)O`, the compound was classed as inactive in [18] and in assay [19]. In assay [1] (at 57.5 µM (top of the series)), the activity change, negative = inhibition is 4.47% (inactive). For the same compound, the max response in [1] (setting [20]) is 17.3%; in assay [1] (setting [21]), 22.8%.
As for `O=c1cc(-c2ccccc2)oc2ccccc12`, the Potency entry in assay [2], in [7], in assay [8], in assay [9], in [10] and in [11] was “inactive” throughout. Further, the Potency result in assay [3], in [12], in assay [13], in assay [14], in assay [4] and in assay [15] was “inactive” throughout. Besides, the Potency result in assay [5], in assay [16], in assay [6] and in [17] was “inactive” throughout.

For the origin of these results see PubChem BioAssay (NCATS).
